# Assay results as given in PubChem BioAssay (NCI).
# This is part of a sample that, as a whole, favours compounds with a hit. Of some 83,000 tested, about 20% had one in any assay.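 A percent growth of 40 corresponds to 60% growth inhibition; 0 means no net growth; -100 means all cells died. Active threshold: below 10.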 Values without a mark were called inactive. The source made the active and inactive calls.
# Key:
# Test in all cases: NCI-60 one-dose screen, 48 h (100 = growth as untreated, 0 = no growth, -100 = all killed)
# Conditions in all cases: 10 µM unless noted
# NCI-H23 lung = system: NCI-H23 lung
# NCI-H226 lung = system: NCI-H226 lung
# NCI-H322M lung = system: NCI-H322M lung
# HOP-62 NSCLC = system: HOP-62 NSCLC
# NCI-H460 lung = system: NCI-H460 lung
# HOP-92 NSCLC = system: HOP-92 NSCLC
# NCI-H522 lung = system: NCI-H522 lung
# A549/ATCC NSCLC = system: A549/ATCC NSCLC
# 786-0 renal = system: 786-0 renal
# COLO 205 colon = system: COLO 205 colon
# DU-145 prostate = system: DU-145 prostate
# K-562 leukemia = system: K-562 leukemia
# MALME-3M melanoma = system: MALME-3M melanoma
# MDA-MB-231 breast = system: MDA-MB-231 breast
# RXF 393 renal = system: RXF 393 renal
# SF-268 CNS = system: SF-268 CNS
# SF-295 CNS = system: SF-295 CNS
# SF-539 CNS = system: SF-539 CNS
# UACC-257 melanoma = system: UACC-257 melanoma
# M14 melanoma = system: M14 melanoma
Structure (SMILES),growth (NCI-H23 lung),growth (NCI-H226 lung),growth (NCI-H322M lung),growth (HOP-62 NSCLC),growth (NCI-H460 lung),growth (HOP-92 NSCLC),growth (NCI-H522 lung),growth (A549/ATCC NSCLC),growth (786-0 renal),growth (COLO 205 colon),growth (DU-145 prostate),growth (K-562 leukemia),growth (MALME-3M melanoma),growth (MDA-MB-231 breast),growth (RXF 393 renal),growth (SF-268 CNS),growth (SF-295 CNS),growth (SF-539 CNS),growth (UACC-257 melanoma),growth (M14 melanoma)
CCCCc1nc(Cl)c(C2CC(c3ccc(Cl)cc3)=NN2c2cc(Cl)cc(Cl)c2)[nH]1 (stereo not given),69.5%,92.3%,70.6%,52.9%,30.2%,94%,32%,8.64% (active),41.3%,96.1%,40.8%,76.5%,88.4%,80.3%,43.3%,41.2%,74.3%,79.8%,94.8%,93.6%
CCOC(=O)NCCc1nc2c([nH]1)c(=O)n(C)c(=O)n2C,93.7%,105%,103%,115%,106%,93.5%,92.5%,104%,102%,109%,107%,119%,99.2%,105%,113%,98.5%,103%,105%,113%,88.8%
O=C1NC(c2ccc(F)cc2)N=C2C(c3ccccc3)=NOC12 (stereo not given),107%,99.9%,109%,96.5%,112%,103%,92.1%,90.7%,96.8%,116%,110%,105%,112%,115%,105%,107%,108%,105%,96.7%,110%
Nc1ccc(C2=NN(C(=O)c3cc(-c4ccc(Cl)cc4)nc4ccccc34)C(c3ccccc3)C2)cc1 (stereo not given),43.6%,53%,45.7%,35.4%,18.8%,50.9%,24%,40.7%,21.7%,30%,33.2%,15.6%,52.5%,61.2%,-3.58% (active),57.3%,13.1%,14.9%,55.3%,16.9%
Nc1ccc(C2=NN(C(=O)c3cc(-c4ccc(Cl)cc4)nc4ccccc34)C(c3ccc(Cl)cc3)C2)cc1 (stereo not given),50%,60.1%,45.2%,28.8%,17.2%,60.3%,15.4%,43.8%,25.6%,22.6%,27.2%,13.2%,63%,63.2%,-4.45% (active),55%,18.2%,8.98% (active),57.5%,6.28% (active)
COC(=O)c1oc2c(C(=O)/C=C/c3ccc(OC)cc3)c(OCCCN3CCCCC3)ccc2c1C,22.1%,89.4%,17.8%,1.98% (active),4.2% (active),-38.8% (active),1.11% (active),-3.52% (active),1.16% (active),29.2%,15.4%,-16.2% (active),-64.4% (active),32.4%,-75.2% (active),-2.59% (active),11.6%,-55.8% (active),40.1%,-40.3% (active)
COc1cc2cc(c1Cl)N(C)C(=O)C[C@H](OC(=O)[C@H](C)N(C)C(=O)CCS)C[C@]1(C)O[C@H]1[C@H](C)[C@@H]1C[C@@](O)(NC(=O)O1)[C@H](OC)/C=C/C=C(\C)C2,23.2%,69.5%,42.8%,18.3%,7.39% (active),4.28% (active),-31.2% (active),16.3%,13.8%,-65.7% (active),2.17% (active),11.7%,64.3%,17.8%,43.6%,37.1%,3.96% (active),-17.1% (active),69.3%,1.73% (active)
CN(C)CCCn1c2c(c3cc(-c4cccc(S(N)(=O)=O)c4)ccc3c1=O)C(=O)c1ccccc1-2,57.4%,77.8%,77.3%,53.1%,14.1%,104%,44.9%,64.7%,30.6%,59.1%,67.9%,33.1%,67.1%,94.4%,85.1%,51.6%,50.6%,80.9%,97.4%,62.7%
O=C1C(=O)c2c(nc3ccc(Br)cn23)-c2ccccc21,-38.7% (active),-92.6% (active),-96.6% (active),-96.5% (active),-63.2% (active),-75.3% (active),-72.6% (active),-63.5% (active),-96.9% (active),-82.4% (active),-100% (active),-59.8% (active),-97.9% (active),-20.1% (active),-94.1% (active),-71.7% (active),-100% (active),-99.1% (active),-99% (active),-92.9% (active)
Cc1ccc(C(=O)/C(=C/c2ccc([N+](=O)[O-])cc2)S(=O)Cc2ccccc2)cc1 (stereo not given),13.6%,47.1%,81.6%,47.9%,22.1%,36.9%,-32% (active),65.1%,-49.5% (active),-26.4% (active),4.09% (active),4.71% (active),-13.8% (active),-2.07% (active),-81.6% (active),35.8%,82.3%,-43.5% (active),65.9%,-26.1% (active)
C#C[C@@]1(O)[C@@H](CO)O[C@@H](n2cc(F)c3c(N)ncnc32)[C@@H]1O,-30.5% (active),-62.3% (active),-2.54% (active),17.5%,0.623% (active),-15% (active),-1.45% (active),-37.9% (active),-29.5% (active),-43.4% (active),2.84% (active),9.21% (active),-30.2% (active),-14.8% (active),-36.8% (active),15.9%,-23% (active),0.929% (active),2.98% (active),-42% (active)
COc1ccc(NC(=O)c2sc3nc(C)c(C(C)=O)cc3c2N)cc1,98.1%,95.9%,95.5%,99.1%,96%,94.6%,75.2%,84%,91.4%,103%,102%,86.2%,115%,102%,105%,102%,97.7%,87.8%,88.7%,100%
O=C(CN1N=C(c2ccc(F)cc2)CCC1=O)Nc1nc2ccccc2s1,-26.2% (active),41.7%,95.1%,-23.7% (active),51.3%,-77.1% (active),-73.5% (active),-48.8% (active),-90.2% (active),87.2%,84.6%,30.1%,-70.4% (active),-85.5% (active),45.8%,48%,-46.9% (active),-82.6% (active),88.1%,41.4%
Cc1cc(C)c2nc(Nc3nc(C)c(C)c(=O)[nH]3)nc(C)c2c1,18.4%,-4.16% (active),23.8%,12.2%,8.55% (active),7.24% (active),7.15% (active),-32.4% (active),6.33% (active),1.63% (active),19.1%,12.2%,-6.48% (active),27.8%,-32.4% (active),26.9%,11%,13.5%,14.1%,13.7%
Nc1c(C(=O)Nc2cccc3ccccc23)sc2nc3c(cc12)CCCCCC3,47.8%,70.6%,48.1%,38.8%,11.2%,52.9%,-37.1% (active),20.1%,26.4%,-2.61% (active),14.9%,9.1% (active),75.9%,39.3%,21.8%,45.6%,23.7%,-0.219% (active),68.8%,3.04% (active)
Nc1ccccc1NC(=O)c1ccc(CSc2nc(N3CCOCC3)c3cccn3n2)cc1,22.5%,6.52% (active),22%,15.5%,15.3%,-6.72% (active),-50.3% (active),11.8%,17.3%,-29% (active),9.93% (active),5.46% (active),30.9%,18.8%,-6.46% (active),4.84% (active),2.8% (active),15.2%,-3.3% (active),5.11% (active)
